Assays:
Assay in all cases: growth AUC relative to DMSO control (median of replicates) (fraction); higher = more growth (less inhibition), active = hit call of the paper
Conditions in all cases: 20 µM; 24 h;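 active = AUC reduced over 20% with Padj below 0.05 in at least 2 of 3 replicates; inactive = otherwise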
Coprococcus comes = tested on: Coprococcus comes
In short: (§1)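 In round-bottom 96-well plates sealed with pierced gas-permeable seals, gut bacterial monocultures in mGAM were grown anaerobically at 37 °C from OD600 0.05 with 20 µM compound (1% DMSO). OD600 readings were taken hourly for 24 h, and the minimum OD was set to 0. Area under the growth curve was then normalised to the plate median of solvent-only wells, or to row and column medians on the industrial chemical plate. The value given is the median of three biological replicates grown on separate days.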

Escherichia coli ED1a = tested on: Escherichia coli ED1a
In short: as §1

Escherichia coli IAI1 = tested on: Escherichia coli IAI1
In short: as §1

Eubacterium rectale = tested on: Eubacterium rectale
In short: as §1

[1] = tested on: Fusobacterium nucleatum subsp. animalis
In short: as §1

Lactobacillus gasseri = tested on: Lactobacillus gasseri
In short: as §1

Lactobacillus paracasei = tested on: Lactobacillus paracasei
In short: as §1

Odoribacter splanchnicus = tested on: Odoribacter splanchnicus
In short: as §1

[2] = tested on: Parabacteroides distasonis
In short: as §1

Parabacteroides merdae = tested on: Parabacteroides merdae
In short: as §1

Roseburia intestinalis = tested on: Roseburia intestinalis
In short: as §1

Streptococcus salivarius = tested on: Streptococcus salivarius
In short: as §1

Measured: growth AUC

CC(C)(C)[C@@H](O)[C@@H](Cc1ccc(Cl)cc1)n1cncn1 (mixture of isomers)
inactive: Coprococcus comes 0.994 | Escherichia coli ED1a 1 | Escherichia coli IAI1 0.986 | Eubacterium rectale 1.02 | [1] 0.975 | Lactobacillus gasseri 0.913 | Lactobacillus paracasei 0.954 | Odoribacter splanchnicus 1.13 | [2] 0.983 | Parabacteroides merdae 0.911 | Roseburia intestinalis 0.963 | Streptococcus salivarius 0.95

CCSc1nc(NC(C)C)nc(NC(C)C)n1
inactive: Coprococcus comes 0.984 | Escherichia coli ED1a 1.01 | Escherichia coli IAI1 0.982 | Eubacterium rectale 0.787 | [1] 0.91 | Lactobacillus gasseri 1.03 | Lactobacillus paracasei 0.896 | Odoribacter splanchnicus 0.968 | [2] 1 | Parabacteroides merdae 0.91 | Roseburia intestinalis 0.96 | Streptococcus salivarius 0.999

COc1cc(OC)c(Cl)cc1N
inactive: Coprococcus comes 1.03 | Escherichia coli ED1a 1 | Escherichia coli IAI1 1.01 | Eubacterium rectale 1.03 | [1] 1.14 | Lactobacillus gasseri 0.969 | Lactobacillus paracasei 1.04 | Odoribacter splanchnicus 1.04 | [2] 1.02 | Parabacteroides merdae 1.04 | Roseburia intestinalis 1.06 | Streptococcus salivarius 1.06

COCCOc1ccccc1S(=O)(=O)NC(=O)Nc1nc(OC)nc(OC)n1
inactive: Coprococcus comes 0.987 | Escherichia coli ED1a 0.959 | Escherichia coli IAI1 0.97 | Eubacterium rectale 0.983 | [1] 0.983 | Lactobacillus gasseri 0.88 | Lactobacillus paracasei 1.02 | Odoribacter splanchnicus 1.08 | [2] 0.978 | Parabacteroides merdae 0.94 | Roseburia intestinalis 0.907 | Streptococcus salivarius 0.98

O=C(O)c1cccc2nnsc12
inactive: Coprococcus comes 0.996 | Escherichia coli ED1a 0.989 | Escherichia coli IAI1 0.991 | Eubacterium rectale 1.01 | [1] 0.982 | Lactobacillus gasseri 0.936 | Lactobacillus paracasei 0.909 | Odoribacter splanchnicus 1.03 | [2] 0.999 | Parabacteroides merdae 0.998 | Roseburia intestinalis 0.989 | Streptococcus salivarius 1.01

S=C([S-])NCCNC(=S)[S-].[Mn+2]
inactive: Coprococcus comes 0.998 | Escherichia coli ED1a 1.03 | Escherichia coli IAI1 1.03 | Eubacterium rectale 1.02 | [1] 1.04 | Lactobacillus gasseri 0.994 | Lactobacillus paracasei 1.16 | Odoribacter splanchnicus 1.06 | [2] 1.02 | Parabacteroides merdae 1.03 | Roseburia intestinalis 0.96 | Streptococcus salivarius 1.07

CC(C)(SC(=O)N1CCCCC1)c1ccccc1
active: [2] 0.778
inactive: Coprococcus comes 0.998 | Escherichia coli ED1a 1.01 | Escherichia coli IAI1 1.01 | Eubacterium rectale 1.02 | [1] 1.07 | Lactobacillus gasseri 1.01 | Lactobacillus paracasei 1.02 | Odoribacter splanchnicus 1 | Parabacteroides merdae 0.965 | Roseburia intestinalis 1.05 | Streptococcus salivarius 0.98

Cn1cc(C(=O)Nc2ccccc2-c2cc(F)c(F)c(F)c2)c(C(F)F)n1
inactive: Coprococcus comes 0.97 | Escherichia coli ED1a 0.985 | Escherichia coli IAI1 0.987 | Eubacterium rectale 0.937 | [1] 0.873 | Lactobacillus gasseri 0.995 | Lactobacillus paracasei 0.943 | Odoribacter splanchnicus 0.964 | [2] 0.916 | Parabacteroides merdae 0.937 | Roseburia intestinalis 0.997 | Streptococcus salivarius 0.966

ClC=C(c1ccc(Cl)cc1)c1ccc(Cl)cc1
inactive: Coprococcus comes 0.942 | Escherichia coli ED1a 0.99 | Escherichia coli IAI1 0.977 | Eubacterium rectale 0.977 | [1] 0.98 | Lactobacillus gasseri 0.915 | Lactobacillus paracasei 0.946 | Odoribacter splanchnicus 1.07 | [2] 0.977 | Parabacteroides merdae 0.948 | Roseburia intestinalis 0.932 | Streptococcus salivarius 0.928

Br[C@@H]1CC[C@@H](Br)[C@@H](Br)CC[C@H](Br)[C@H](Br)CC[C@H]1Br
inactive: Coprococcus comes 0.975 | Escherichia coli ED1a 0.944 | Escherichia coli IAI1 0.968 | Eubacterium rectale 1.08 | [1] 1.03 | Lactobacillus gasseri 0.91 | Lactobacillus paracasei 0.872 | Odoribacter splanchnicus 0.992 | [2] 0.825 | Parabacteroides merdae 1 | Roseburia intestinalis 1.43 | Streptococcus salivarius 0.898

Clc1ccc(C(c2ccccc2Cl)C(Cl)Cl)cc1 (stereo not given)
active: [2] 0.615
inactive: Coprococcus comes 1.03 | Escherichia coli ED1a 1 | Escherichia coli IAI1 0.978 | Eubacterium rectale 0.952 | [1] 1.01 | Lactobacillus gasseri 0.496 | Lactobacillus paracasei 1.04 | Odoribacter splanchnicus 1.02 | Parabacteroides merdae 0.976 | Roseburia intestinalis 0.911 | Streptococcus salivarius 0.966

CCOC(=O)[C@@H](C)Oc1ccc(Oc2nc3ccc(Cl)cc3o2)cc1
inactive: Coprococcus comes 1.01 | Escherichia coli ED1a 1.03 | Escherichia coli IAI1 1 | Eubacterium rectale 0.876 | [1] 1.02 | Lactobacillus gasseri 0.991 | Lactobacillus paracasei 1.03 | Odoribacter splanchnicus 1.09 | [2] 0.999 | Parabacteroides merdae 0.971 | Roseburia intestinalis 0.975 | Streptococcus salivarius 1.05

Oc1cccc2ccccc12
inactive: Coprococcus comes 0.96 | Escherichia coli ED1a 0.994 | Escherichia coli IAI1 0.982 | Eubacterium rectale 0.957 | [1] 0.988 | Lactobacillus gasseri 0.976 | Lactobacillus paracasei 1.02 | Odoribacter splanchnicus 0.975 | [2] 0.983 | Parabacteroides merdae 0.997 | Roseburia intestinalis 0.952 | Streptococcus salivarius 0.986

Br[C@@H]1CC[C@@H](Br)[C@@H](Br)CC[C@@H](Br)[C@@H](Br)CC[C@H]1Br
active: [2] 0.682 | Streptococcus salivarius 0.521
inactive: Coprococcus comes 0.934 | Escherichia coli ED1a 0.897 | Escherichia coli IAI1 0.979 | Eubacterium rectale 1 | [1] 1.01 | Lactobacillus gasseri 0.947 | Lactobacillus paracasei 0.996 | Odoribacter splanchnicus 0.983 | Parabacteroides merdae 0.931 | Roseburia intestinalis 1

CN(C)C(N)=O
inactive: Coprococcus comes 0.993 | Escherichia coli ED1a 1.01 | Escherichia coli IAI1 0.953 | Eubacterium rectale 0.967 | [1] 1.01 | Lactobacillus gasseri 0.983 | Lactobacillus paracasei 1.03 | Odoribacter splanchnicus 1.03 | [2] 0.968 | Parabacteroides merdae 1.01 | Roseburia intestinalis 0.996 | Streptococcus salivarius 1.02

CCOC(=O)Nc1cccc(OC(=O)Nc2cccc(C)c2)c1
inactive: Coprococcus comes 0.963 | Escherichia coli ED1a 0.94 | Escherichia coli IAI1 0.953 | Eubacterium rectale 1.01 | [1] 0.974 | Lactobacillus gasseri 0.896 | Lactobacillus paracasei 1.01 | Odoribacter splanchnicus 1.08 | [2] 0.913 | Parabacteroides merdae 0.932 | Roseburia intestinalis 0.912 | Streptococcus salivarius 0.971

CON(C(=O)c1cc(C)oc1C)C1CCCCC1
inactive: Coprococcus comes 0.992 | Escherichia coli ED1a 1.01 | Escherichia coli IAI1 0.968 | Eubacterium rectale 1 | [1] 1.03 | Lactobacillus gasseri 1.05 | Lactobacillus paracasei 0.991 | Odoribacter splanchnicus 1.02 | [2] 1.05 | Parabacteroides merdae 0.982 | Roseburia intestinalis 1.09 | Streptococcus salivarius 0.989

CCOC(=O)C1CC(=O)C(=C(O)C2CC2)C(=O)C1 (stereo not given)
inactive: Coprococcus comes 1.02 | Escherichia coli ED1a 0.972 | Escherichia coli IAI1 1.01 | Eubacterium rectale 0.961 | [1] 1.01 | Lactobacillus gasseri 1.01 | Lactobacillus paracasei 0.937 | Odoribacter splanchnicus 0.976 | [2] 0.984 | Parabacteroides merdae 1.03 | Roseburia intestinalis 1 | Streptococcus salivarius 0.988

O=C1NCCN1
inactive: Coprococcus comes 1.04 | Escherichia coli ED1a 1.05 | Escherichia coli IAI1 1.06 | Eubacterium rectale 1.01 | [1] 1.03 | Lactobacillus gasseri 0.984 | Lactobacillus paracasei 0.904 | Odoribacter splanchnicus 1.04 | [2] 1.02 | Parabacteroides merdae 1.04 | Roseburia intestinalis 1.24 | Streptococcus salivarius 1.02

CCCC(C)(C)C(=O)Nc1ccc(Cl)cc1
inactive: Coprococcus comes 0.978 | Escherichia coli ED1a 0.973 | Escherichia coli IAI1 1.01 | Eubacterium rectale 0.958 | [1] 0.938 | Lactobacillus gasseri 1.1 | Lactobacillus paracasei 0.989 | Odoribacter splanchnicus 0.958 | [2] 0.928 | Parabacteroides merdae 0.949 | Roseburia intestinalis 0.945 | Streptococcus salivarius 0.963

CC1CN(C2CCCCCCCCCCC2)CC(C)O1 (mixture of isomers)
inactive: Coprococcus comes 0.992 | Escherichia coli ED1a 0.994 | Escherichia coli IAI1 0.971 | Eubacterium rectale 1.23 | [1] 0.955 | Lactobacillus gasseri 0.926 | Lactobacillus paracasei 1.02 | Odoribacter splanchnicus 1.14 | [2] 1.02 | Parabacteroides merdae 0.97 | Roseburia intestinalis 0.992 | Streptococcus salivarius 1

c1cc2ccc3ccc4ccc5cccc6c(c1)c2c3c4c56
inactive: Coprococcus comes 1.01 | Escherichia coli ED1a 1.04 | Escherichia coli IAI1 1.01 | Eubacterium rectale 0.999 | [1] 0.946 | Lactobacillus gasseri 0.994 | Lactobacillus paracasei 1.02 | Odoribacter splanchnicus 1.01 | [2] 1.04 | Parabacteroides merdae 1.02 | Roseburia intestinalis 1.02 | Streptococcus salivarius 1.02

C#CC(C)N(C)C(=O)Nc1ccc(Cl)cc1 (stereo not given)
inactive: Coprococcus comes 1.05 | Escherichia coli ED1a 1.04 | Escherichia coli IAI1 0.988 | Eubacterium rectale 1 | [1] 1.03 | Lactobacillus gasseri 1.07 | Lactobacillus paracasei 1.02 | Odoribacter splanchnicus 0.994 | [2] 0.95 | Parabacteroides merdae 1.01 | Roseburia intestinalis 0.992 | Streptococcus salivarius 0.993

NC(Cn1cncn1)C(=O)O (stereo not given)
inactive: Coprococcus comes 1.01 | Escherichia coli ED1a 0.966 | Escherichia coli IAI1 0.976 | Eubacterium rectale 0.93 | [1] 0.94 | Lactobacillus gasseri 0.999 | Lactobacillus paracasei 0.977 | Odoribacter splanchnicus 0.967 | [2] 1.05 | Parabacteroides merdae 1.01 | Roseburia intestinalis 1 | Streptococcus salivarius 0.998

CNC(=O)/C(=N/OC)c1ccccc1CO/N=C(C)/C(=N/OC)C(/C)=N/OC
inactive: Coprococcus comes 1.01 | Escherichia coli ED1a 1.01 | Escherichia coli IAI1 1.05 | Eubacterium rectale 0.928 | [1] 0.91 | Lactobacillus gasseri 1.16 | Lactobacillus paracasei 0.998 | Odoribacter splanchnicus 0.989 | [2] 0.997 | Parabacteroides merdae 0.976 | Roseburia intestinalis 1.01 | Streptococcus salivarius 1.01
